Columns and labels:
[1] = tested on: Human papillomavirus type 1a protein E7 (residues 44-93); assay: small molecules binding HPV E7 44-93 – biochemical, small-molecule microarray, residues 44-93, 635 nm fluorescence, primary screen (AID 1108); details: fluorescence 635 nm, higher = more signal;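 also: E7 fragment applied at 1 µg/mL in TBST for 1 h at 4 C; score combines spot fluorescence with its signal to noise ratio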
[2] = hepatitis C replication reporter changes, two-sided – Huh7 cells, luciferase reporter, HCV replication inhibitor project, primary screen (AID 1109); details: Huh7 HCV replicon luciferase reporter, 48 h; higher = more signal;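 also: huh7 hepatoma cells harbouring a luciferase neomycin HCV replicon reporter; luciferase luminescence as measure of HCV replicon replication; test concentration not given here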
[3] = biological target: Left-right determination factor 2 (Homo sapiens) (UniProt O00292); assay: small molecules binding LEFTY2 protein – biochemical, small-molecule microarray, 635 nm fluorescence scan, primary screen (AID 1110); details: higher = more signal
Sequence of Left-right determination factor 2 (Homo sapiens) (O00292 whole entry, looked up): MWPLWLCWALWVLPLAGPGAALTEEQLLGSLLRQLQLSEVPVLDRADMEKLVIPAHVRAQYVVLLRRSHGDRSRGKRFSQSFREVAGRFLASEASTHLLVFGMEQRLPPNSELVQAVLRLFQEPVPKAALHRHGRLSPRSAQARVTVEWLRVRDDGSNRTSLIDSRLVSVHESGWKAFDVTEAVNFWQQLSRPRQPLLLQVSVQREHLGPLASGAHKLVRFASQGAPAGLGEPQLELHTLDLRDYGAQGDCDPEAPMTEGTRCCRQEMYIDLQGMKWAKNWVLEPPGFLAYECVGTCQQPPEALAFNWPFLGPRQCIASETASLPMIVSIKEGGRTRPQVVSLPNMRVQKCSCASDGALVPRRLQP

[4] = biological target: Calmodulin-1 (Homo sapiens) (UniProt P0DP23); assay: small molecules binding calmodulin-1 with EGTA – biochemical, small-molecule microarray, Cy5-labelled CALM1, profiling panel (AID 1111); details: Cy5-CALM1 binding fluorescence, higher = more signal;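 also: labelled calmodulin applied in Tris saline Tween buffer holding calcium plus EGTA and DTT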
[5] = biological target: Calmodulin-1 (Homo sapiens) (UniProt P0DP23); assay: small molecules binding Ca-loaded calmodulin-1 – biochemical, small-molecule microarray, Cy5-labelled CALM1, plus calcium, artefact control for SMM control-protein annotation, profiling panel (AID 1112); details: Cy5-CALM1 binding fluorescence, higher = more signal;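 also: score merges spot fluorescence with signal to noise from triplicate slides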
[6] = probe aWnt5a binding to arrayed compounds – biochemical, biotinylated probe, 635/667 nm fluorescence, primary screen (AID 1113); details: small-molecule microarray, higher = more signal;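 also: score merges 667 nm fluorescence intensity with signal-to-noise per printed feature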
[7] = probe aShh binding to arrayed compounds – biochemical, biotinylated probe, 635/667 nm fluorescence, primary screen (AID 1114); details: small-molecule microarray, higher = more signal;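 also: probe is biotin-labelled aShh protein from a stem cell growth factor screen; measures binding of labelled protein to compounds printed on the slide; score merges feature fluorescence at 667 nm with signal-to-noise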
[8] = probe aNog binding to arrayed compounds – biochemical, biotinylated probe, 635/667 nm fluorescence, primary screen (AID 1115); details: small-molecule microarray, higher = more signal;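 also: probe is biotinylated aNog protein used at 0.15 µg/mL for 1 h at 4 C; z-score combines 667 nm fluorescence of each spot with its signal to noise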
[9] = biological target: Torsin-1A-interacting protein 1 (Homo sapiens) (UniProt Q5JTV8); assay: compound microarray binding of lysate hLAP1 – cell lysate, small-molecule microarray, COS7 lysate, 635/667 nm fluorescence, primary screen (AID 1116); details: 635 nm fluorescence, higher = more signal
Sequence of Torsin-1A-interacting protein 1 (Homo sapiens) (Q5JTV8 whole entry, looked up): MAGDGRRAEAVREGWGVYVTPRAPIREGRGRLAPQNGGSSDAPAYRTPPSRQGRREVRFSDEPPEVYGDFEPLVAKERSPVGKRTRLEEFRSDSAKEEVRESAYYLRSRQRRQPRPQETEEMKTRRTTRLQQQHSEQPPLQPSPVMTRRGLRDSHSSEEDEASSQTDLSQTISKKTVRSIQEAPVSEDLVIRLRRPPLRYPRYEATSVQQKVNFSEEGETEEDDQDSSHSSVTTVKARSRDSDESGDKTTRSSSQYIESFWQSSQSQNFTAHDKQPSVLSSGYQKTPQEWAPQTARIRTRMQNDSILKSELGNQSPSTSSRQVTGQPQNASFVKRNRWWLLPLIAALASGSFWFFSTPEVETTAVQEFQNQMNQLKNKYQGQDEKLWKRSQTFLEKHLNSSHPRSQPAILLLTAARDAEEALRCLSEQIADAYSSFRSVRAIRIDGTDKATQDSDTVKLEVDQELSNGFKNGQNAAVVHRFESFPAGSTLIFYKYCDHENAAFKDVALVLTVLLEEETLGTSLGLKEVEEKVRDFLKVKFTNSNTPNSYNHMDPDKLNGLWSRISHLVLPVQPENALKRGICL

[10] = biological target: Alpha-bungarotoxin (Bungarus multicinctus) (UniProt P60615); assay: compounds binding labelled alpha-BTX control protein – biochemical, small-molecule microarray, Alexa647 label, 635/667 nm fluorescence, artefact control for SMM control protein annotation, profiling panel (AID 1117); details: alpha-BTX-A647 binding fluorescence, higher = more signal
Sequence of Alpha-bungarotoxin (Bungarus multicinctus) (P60615 whole entry, looked up): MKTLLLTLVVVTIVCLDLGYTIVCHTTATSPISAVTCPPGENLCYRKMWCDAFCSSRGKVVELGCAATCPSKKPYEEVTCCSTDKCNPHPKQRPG

Compound	composite z-score [1]	z-score [2]	composite z-score [3]	composite z-score [4]	composite z-score [5]	composite z-score [6]	composite z-score [7]	composite z-score [8]	composite z-score [9]	composite z-score [10]
O=C1C2C=CC(C(O)c3ccco3)N(Nc3ccccc3F)C2C(=O)N1c1ccccc1 (stereo not given)	0.761	-0.137	-0.46	0.175	-0.0085	0.115	0.184	0.742	0.942	0.25
COCCOC(=O)N1C(=O)[C@@]2(c3cc(C#CC4(O)CCCCCC4)ccc31)[C@H](C(=O)N1CCc3cc(OC)c(OC)cc3C1)[C@H]1C(=O)O[C@H](c3ccccc3)[C@H](c3ccccc3)N1[C@@H]2c1ccc(OCCO)cc1	1.14	-1.22	0.805	0.903	-0.392	-0.0685	-0.0011	-0.136	0.695	0.152
COC(=O)[C@@]1(Cc2ccc(F)cc2)[C@H]2c3cc(C(=O)N(C)C)n(CCc4ccc(OC)c(Br)c4)c3C[C@H]2CN1C(=O)c1ccccc1	0.971	-3.74	-0.392	0.314	0.535	1.19	0.289	2.8	0.589	0.653
CC(C)N1C(=O)C[C@@](C(=O)O)(c2ccc([N+](=O)[O-])cc2)[C@H]1c1ccc(CO)cc1	0.48	0.253	-1.14	0.233	0.432	-0.118	-0.153	-0.409	0.335	-0.315
CC(CO)N1C(=O)[C@]2(C)C3C(=O)OCCC/C=C\[C@H]3OC23C=CCN(c2ccc(Cl)cc2)C(=O)[C@@H]13 (stereo not given in full)	-0.886	0.636	-0.945	-0.275	0.079	-0.0573	-0.243	-0.318	-0.549	-0.358
CCCC[C@@H](O)C1=C(COC)C[C@H]2C(=O)N(C)C(=O)[C@H]2[C@H]1CO	0.0944	-0.338	0.822	-0.419	-0.573	-0.0417	-0.138	-0.267	0.13	-0.165
N[C@@H](Cc1ccccc1)C(=O)NCc1cn(Cc2ccccc2)nn1	-0.132	0.0943	0.167	-0.761	-0.232	-0.119	-0.0904	-0.245	0.775	1.11
C=CCNC(=O)[C@@H]1[C@H]2C(=O)O[C@H](c3ccccc3)[C@H](c3ccccc3)N2[C@H](c2ccc(OCCO)cc2)[C@@]12C(=O)N(C(=O)OCCOC)c1ccc(C#Cc3ccc(OC)cc3)cc12	1.01	-1.14	0.399	1.6	0.169	-0.27	-0.291	-0.272	0.229	1.22
CCC#CCN(Cc1ccccc1Br)[C@H](/C=C/C1CC1)[C@@H](O)Cc1ccccc1	-1.04	-2.19	-0.398	-0.414	-0.659	-0.197	-0.214	-0.209	-0.675	-0.229
CC(=O)NCCCC[C@@H]1NC(=O)[C@@H]2C[C@H](C(=O)NCCCCCN)[C@H](c3cccc(OCCO)c3)N2C1=O	0.794	-0.0844	0.736	1.09	0.634	0.0546	0.663	0.489	1.03	1.16
C[N+](C)(C)CCCCCCNC(=O)[C@@H]1C[C@@H]2C(=O)N3CCC[C@H]3C(=O)N2[C@@H]1c1ccc(O)cc1	0.279	0.501	0.994	-0.31	-0.887	-0.0239	-0.138	-0.29	0.531	0.341
CC(C)C(O)C1C=CC2C(=O)N(c3ccccc3)C(=O)C2N1Nc1ccccc1 (stereo not given)	1.5	-0.831	0.138	1.71	0.325	0.0324	-0.156	1.32	1.1	1.23
NC(=O)NCC#Cc1ccc2c(c1)[C@]1(C(=O)N2)[C@H](c2ccccc2OCCO)N2[C@H](c3ccccc3)[C@H](c3ccccc3)OC(=O)[C@H]2[C@@H]1C(=O)NC[C@H](O)c1ccccc1	1.36	-0.651	-0.568	-0.157	0.501	-0.0981	0.0141	-0.213	0.395	1.1
C=CC[C@@]1(C(=O)NCCCOC)N=C(c2ccc(OCCCO)cc2)O[C@@H]1c1ccccc1	1.06	-0.449	-0.526	1.94	0.626	0.155	-0.102	0.365	2.89	-0.146
O=c1cccc(-c2ccc([N+](=O)[O-])cc2)o1	0.79	-0.885	0.37	-0.273	-0.389	0.0775	0.199	-0.208	1.11	0.38
CCCCN1CC=CC23O[C@@H]4/C=C\CCCOC(=O)C4[C@H]2C(=O)N(CCO)[C@@H]3C1=O (stereo not given in full)	0.493	-0.219	-1.51	-0.343	0.278	-0.221	-0.206	-0.158	0.0966	-0.401
COc1cc2c(cc1O)C(C1CC1)N(C)CC2 (stereo not given)	-1.01	-0.817	-0.893	-1.01	-0.193	-0.0101	-0.24	-0.139	-0.431	-1.72
COc1cc2c(cc1O)C(c1ccc(CN3CCCC3)cc1)N(Cc1cc3c(cc1Br)OCO3)CC2 (stereo not given)	-1.28	-2.92	-0.248	1.47	0.91	-0.109	-0.2	0.114	0.16	0.132
CC(C)NC(=O)[C@@]1(C)c2ccccc2C(=O)N(Cc2ccc(OC(F)(F)F)cc2)[C@H]1c1ccc(CO)cc1	0.0959	-0.706	-1.49	-0.43	0.495	-0.124	-0.0833	-0.472	-0.284	-0.94
C=CC[C@@H](OC(=O)Nc1ccc(OC)cc1)c1ccc(O)c(F)c1	0.954	-1.73	-0.784	-0.976	-0.427	-0.184	0.0141	-0.0602	1.55	-0.418
OCCCC1=CC(c2ccc(CN3CCCC3)cc2)N(Cc2cc3c(cc2Br)OCO3)CC1 (stereo not given)	-0.377	-3.23	0.477	-0.464	-0.811	-0.0735	0.0611	0.162	1.17	0.396
O=C(C1N=C(c2ccc(OCCCO)cc2)N(c2ccccc2)O1)N1CCCCC1 (stereo not given)	1.26	0.65	0.413	2	0.867	0.0454	-0.229	0.411	1.25	1.85
[N-]=[N+]=Nc1ccccc1C[C@@]1(C(=O)N2CCOCC2)N=C(c2ccc(OCCCO)cc2)O[C@@H]1c1ccccc1	1	-1.57	-0.0238	1.37	-0.258	0.291	0.771	-0.738	1.43	1.39
C=CCN1Cc2ccccc2[C@@H]2OC(c3ccc(OCCCO)cc3)=N[C@]2(CC=C)C1=O	0.139	-1.43	0.718	0.698	-0.0856	0.128	0.0469	0.634	2.02	2.04
Cc1ccc(N2C(=O)c3ccccc3[C@@H](C(=O)NCCCN(C)C)[C@@H]2c2ccc(CO)cc2)nc1	-0.48	0.234	-0.14	-0.571	-0.382	-0.22	-0.452	-0.577	1.29	0.14
